Reference: PubChem BioAssay AID1159580 (chemical genetic matrix, 2015)
“And” between values parts separate entries of the source, which are not always exact repeats. Equal values may be shown once. The campaign covered roughly 5,500 compounds. About 2,000 (36%) were called active. Inconclusive results (about 18%) are left out. Rule as the data show it: active = normalized growth mostly below about 0.91 (no sharp cut-off); inconclusive = no clear call, values can overlap the other calls; inactive = mostly above about 0.92. The list shows a part of the results.

Assay: chemical genetic growth profiling, strain panel (AID 1159580);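 also: tested at 20 µM; growth read once vehicle control cultures reached saturation at 30 °C; 1 = growth at the plate median or of vehicle wells; lower values mean less growth of the strain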
Settings: S. cerevisiae deletion strains, growth OD

Measured: normalized growth

COc1ccc(-c2coc3c(OC)c(OC)cc(O)c3c2=O)cc1
inactive: locus YAL021C, strain ccr4, active compounds read low 1.03 | locus YAL026C, strain drs2, active compounds read low 1 | locus YAL030W, strain snc1, active compounds read low 0.997 | locus YBL061C, strain skt5, active compounds read low 0.999 | locus YBR009C, strain hhf1, active compounds read low 1.01 | locus YBR023C, strain chs3, active compounds read low 0.99 | locus YBR171W, strain sec66, active compounds read low 1.03 | locus YBR229C, strain ROT2, active compounds read low 0.988 | locus YBR231C, strain swc5, active compounds read low 0.994 | locus YBR279W, strain paf1, active compounds read low 0.995 | locus YCL011C, strain gbp2, active compounds read low 0.998 | locus YCL016C, strain dcc1, active compounds read low 1 | locus YCL029C, strain bik1, active compounds read low 0.975 | locus YCL061C, strain MRC1, active compounds read low 1.01 | locus YCL069W, strain vba3, active compounds read low 0.999 | locus YCR088W, strain abp1, active compounds read low 0.997 | locus YDL005C, strain med2, active compounds read low 1 | locus YDL035C, strain GPR1, active compounds read low 0.981 | locus YDL040C, strain nat1, active compounds read low 1 | locus YDL074C, strain BRE1, active compounds read low 0.924 | locus YDL101C, strain DUN1, active compounds read low 0.988 | locus YDL185W, strain tfp1, active compounds read low 1.01 | locus YDL192W, strain arf1, active compounds read low 0.942 | locus YDR001C, strain nth1, active compounds read low 0.997 | locus YDR069C, strain doa4, active compounds read low 1 | locus YDR101C, strain arx1, active compounds read low 0.947 | locus YDR137W, strain rgp1, active compounds read low 0.951 | locus YDR159W, strain sac3, active compounds read low 0.988 | locus YDR162C, strain NBP2, active compounds read low 0.959 | locus YDR195W, strain ref2 1.05 | locus YDR297W, strain sur2, active compounds read low 0.992 | locus YDR318W, strain mcm21, active compounds read low 0.948 | locus YDR334W, strain swr1, active compounds read low 1.01 | locus YDR335W, strain msn5, active compounds read low 1 | locus YDR388W, active compounds read low 0.974 | locus YDR392W, strain spt3, active compounds read low 0.965 | locus YDR502C, strain sam2, active compounds read low 0.95 | locus YEL003W, strain gim4, active compounds read low 0.994 | locus YEL037C, strain rad23, active compounds read low 1.01 | locus YEL061C, strain CIN8 (second series), active compounds read low 1.01 | locus YER015W, strain faa2, active compounds read low 1 | locus YER016W, strain bim1, active compounds read low 1.01 | locus YER110C, active compounds read low 0.959 | locus YER111C, strain swi4, active compounds read low 1.03 | locus YER155C, strain BEM2 (second series), active compounds read low 1.01 | locus YER155C, strain BEM2, active compounds read low 0.996 | locus YER167W, strain BCK2, active compounds read low 0.99 | locus YFR010W, strain ubp6, active compounds read low 1.01 | locus YGL078C, strain dbp3, active compounds read low 0.968 | locus YGL086W, strain mad1, active compounds read low 0.954 | locus YGL167C, strain pmr1, active compounds read low 1.01 | locus YGL173C, strain kem1, active compounds read low 1 | locus YGL227W, strain vid30, active compounds read low 1 | locus YGL240W, strain doc1, active compounds read low 0.991 | locus YGL248W, strain PDE1, active compounds read low 0.96 | locus YGL253W, strain hxk2, active compounds read low 1.01 | locus YGR078C, strain PAC10, active compounds read low 0.956 | locus YGR135W, strain pre9, active compounds read low 0.928 | locus YGR229C, strain SMI1, active compounds read low 0.896 | locus YHR013C, strain ard1, active compounds read low 0.989 | locus YHR027C, strain rpn1, active compounds read low 1.01 | locus YHR030C, strain SLT2, active compounds read low 0.917 | locus YHR079C, strain IRE1 (second series), active compounds read low 0.978 | locus YHR079C, strain IRE1, active compounds read low 0.925 | locus YHR094C, strain hxt1, active compounds read low 0.982 | locus YHR129C, strain ARP1, active compounds read low 0.985 | locus YHR142W, strain chs7, active compounds read low 0.976 | locus YHR200W, strain rpn10, active compounds read low 0.941 | locus YIL066C, strain RNR3, active compounds read low 0.986 | locus YIL073C, strain SPO22, active compounds read low 0.9 | locus YIL125W, strain kgd1, active compounds read low 0.983 | locus YIR030C, strain dcg1, active compounds read low 0.961 | locus YJL092W, strain hpr5, active compounds read low 1.01 | locus YJL095W, strain BCK1 (second series), active compounds read low 0.995 | locus YJL095W, strain BCK1, active compounds read low 0.871 and 0.958 | locus YJL115W, strain asf1, active compounds read low 1.01 | locus YJL129C, strain trk1, active compounds read low 0.999 | locus YJL134W, strain LCB3, active compounds read low 1 | locus YJL154C, strain vps35, active compounds read low 1.01 | locus YJL164C, strain tpk1, active compounds read low 0.997 | locus YJL166W, strain qcr8, active compounds read low 0.996 | locus YJL168C, strain set2, active compounds read low 0.978 | locus YJL187C, strain SWE1 (second series), active compounds read low 0.968 | locus YJL187C, strain SWE1, active compounds read low 0.992 | locus YJR066W, strain TOR1, active compounds read low 0.863 | locus YKL009W, strain mrt4, active compounds read low 0.972 | locus YKL068W, active compounds read low 0.993 | locus YKL085W, strain MDH1 (second series), active compounds read low 0.979 | locus YKL085W, strain MDH1, active compounds read low 0.979 | locus YKL160W, strain elf1, active compounds read low 0.991 | locus YKR026C, strain gcn3, active compounds read low 1.01 | locus YKR091W, strain srl3, active compounds read low 0.999 | locus YLL001W, strain dnm1, active compounds read low 1.01 | locus YLL026W, active compounds read low 1.01 | locus YLL041C, strain sdh2, active compounds read low 1.01 | locus YLR027C, strain aat2, active compounds read low 1 | locus YLR039C, strain RIC1, active compounds read low 0.903 | locus YLR058C, strain SHM2, active compounds read low 0.96 | locus YLR102C, strain apc9, active compounds read low 0.986 | locus YLR113W, strain HOG1, active compounds read low 0.949 | locus YLR221C, strain rsa3, active compounds read low 0.997 | locus YLR258W, strain gsy2, active compounds read low 0.982 | locus YLR262C, strain YPT6 (second series), active compounds read low 0.949 | locus YLR268W, strain sec22, active compounds read low 0.927 | locus YLR320W, strain mms22, active compounds read low 0.993 | locus YLR330W, strain CHS5, active compounds read low 0.976 | locus YLR342W, strain FKS1, active compounds read low 1 | locus YLR357W, strain rsc2, active compounds read low 0.989 | locus YLR370C, strain arc18, active compounds read low 1 | locus YLR371W, strain rom2, active compounds read low 0.945 | locus YLR384C, strain iki3, active compounds read low 1.01 | locus YLR418C, strain cdc73, active compounds read low 0.855 | locus YML016C, strain PPZ1, active compounds read low 0.985 | locus YML032C, strain rad52, active compounds read low 0.951 | locus YML120C, strain ndi1, active compounds read low 0.997 | locus YML124C, strain tub3, active compounds read low 0.981 | locus YMR058W, strain fet3, active compounds read low 1.01 | locus YMR078C, strain ctf18, active compounds read low 0.976 | locus YMR125W, strain sto1, active compounds read low 1.01 | locus YMR129W, active compounds read low 1 | locus YMR205C, strain PFK2, active compounds read low 0.991 | locus YMR223W, strain ubp8, active compounds read low 0.95 | locus YMR231W, strain pep5, active compounds read low 0.995 | locus YMR263W, strain SAP30, active compounds read low 0.97 | locus YMR307W, strain GAS1, active compounds read low 0.787 | locus YNL067W, strain RPL9B, active compounds read low 0.968 | locus YNL071W, strain lat1, active compounds read low 1 | locus YNL128W, strain TEP1, active compounds read low 1.01 | locus YNL183C, strain NPR1, active compounds read low 0.913 | locus YNL209W, strain ssb2, active compounds read low 0.999 | locus YNL233W, strain BNI4, active compounds read low 0.908 | locus YNL248C, strain rpa49, active compounds read low 1.01 | locus YNL250W, strain rad50, active compounds read low 0.997 | locus YNL271C, strain bni1, active compounds read low 0.98 | locus YNL298W, strain CLA4, active compounds read low 0.965 | locus YNL322C, strain KRE1 (second series), active compounds read low 1.01 | locus YNR049C, strain mso1, active compounds read low 1 | locus YNR052C, strain pop2, active compounds read low 0.977 | locus YOL012C, strain htz1 0.766 | locus YOL147C, strain pex11, active compounds read low 0.96 | locus YOR001W, strain rrp6, active compounds read low 1.01 | locus YOR061W, strain CKA2, active compounds read low 1 | locus YOR069W, strain VPS5, active compounds read low 0.995 | locus YOR070C, strain gyp1, active compounds read low 1.02 | locus YOR080W, strain dia2, active compounds read low 1.01 | locus YOR083W, strain WHI5, active compounds read low 0.99 | locus YOR106W, strain vam3, active compounds read low 0.989 | locus YOR136W, strain idh2, active compounds read low 0.976 | locus YOR144C, strain elg1, active compounds read low 0.979 | locus YOR184W, strain ser1, active compounds read low 0.887 | locus YOR231W, strain MKK1, active compounds read low 0.949 | locus YOR265W, strain rbl2, active compounds read low 1.01 | locus YOR270C, strain vph1, active compounds read low 0.945 | locus YOR290C, strain snf2, active compounds read low 0.986 | locus YOR316C, strain cot1, active compounds read low 0.991 | locus YPL051W, strain arl3, active compounds read low 0.997 | locus YPL078C, strain atp4, active compounds read low 0.991 | locus YPL106C, strain sse1, active compounds read low 0.948 | locus YPL240C, strain hsp82, active compounds read low 0.994 | locus YPL241C, strain CIN2, active compounds read low 1.01 | locus YPL256C, strain CLN2, active compounds read low 0.904 | locus YPR119W, strain clb2, active compounds read low 0.982 | locus YPR141C, strain kar3, active compounds read low 0.979 | locus YPR167C, strain met16, active compounds read low 0.955 | strain wtn01, active compounds read low 0.942
active: locus YBR021W, strain FUR4, active compounds read low 0.838 | locus YGR252W, strain gcn5, active compounds read low 0.74 | locus YKR001C, strain vps1, active compounds read low 0.871 | locus YNL307C, strain MCK1, active compounds read low 0.903 | locus YPR163C, strain tif3, active compounds read low 0.866
